Measurements as given in PubChem BioAssay (NCATS).
Inconclusive results are not listed. The source made the active and inactive calls. Unless noted, the call rests on the fitted dose curve; in most records, active means well fitted curve in the direction sought with a large enough effect; inconclusive means small, poorly fitted or top-dose-only effect, or another doubt; inactive means no such curve, though single readings can be large; an effect the other way counts as inactive or inconclusive.

Columns and labels:
[1] = NFAT Signaling Pathway (AID 444; active means well fitted curve in either direction with a large enough effect, not every such curve was filed as active;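 further: carbachol stimulus at about its EC50 of 1 µM final; on the % scale 0 is the no-effect control and ±100 the full control effect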); settings: Jurkat NFAT-bla M1, carbachol, beta-lactamase ratio, 5 h; at 17.2 µM (top of the series) unless noted
How it was run: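 Jurkat cells with NFAT-driven β-lactamase reporter and co-expressed M1 receptor, stimulated with carbachol (final 1 uM, ~EC50), compound titration, 5 h at 37 °C. CCF4 loaded 1 h at RT; 460/530 nm ratio gave %activity and AC50.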

[2] = Stat Signaling Pathway (AID 446; active means well fitted curve in either direction with a large enough effect, not every such curve was filed as active;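 further: ME-180 cervical cancer cells given 40 pM IL-6 alongside compound; SIE-controlled beta-lactamase reporter measured as 460/530 nm FRET emission ratio; on the % scale 0 is the no-effect control and ±100 the full control effect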)
How it was run: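 Screening format detects activators and inhibitors alike: ME-180 SIE-bla cells stimulated at 40 pM IL-6 for 5 hrs with compound, then dual-emission beta-lactamase read at 405 nm excitation.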

[3] = biological target: Glucocorticoid receptor (Homo sapiens) (UniProt P04150); assay: GR-GFP Redistribution (AID 450;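 active means compounds whose dose series gives a full or clear partial fitted curve of increased nuclear translocation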; further: potency means the concentration at half of the fitted maximal effect); settings: U2OS GR-GFP nuclear translocation, laser cytometry, 2 h
[4] = biological target: Glucocorticoid receptor (Homo sapiens) (UniProt P04150); assay: GR-EFC Redistribution (AID 451; calls by dose curve; further: potency means the concentration at half of the fitted maximal effect); settings: CHO-K1 GR-EFC translocation, beta-gal luminescence, 2 h
How it was run: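 CHO-K1 cells expressing nuclear EA and GR-ED fragments of b-gal; compounds titrated up to 46 uM final, 2 h at 37 C. GR nuclear translocation read as complemented b-gal luminescence after 1 h RT detection.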

[5] = biological target: Mitogen-activated protein kinase 10 (Mus musculus) (UniProt Q61831); assay: JNK3 AlphaScreen Assay (AID 530; active means well fitted curve in either direction with a large enough effect, not every such curve was filed as active;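 further: kinase came from lysate of stimulated human HepG2 cells; signal reports phosphorylation of biotinylated GST-cJun 1-79 at Ser73 with 10 µM ATP; on the % scale 0 is the no-effect control and ±100 the full control effect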)
How it was run: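 qHTS format: compounds tested as titrations against IL-1beta/TNF-alpha-activated HepG2 lysate JNK3 with biotin-GST-cJun substrate and 10 uM ATP at room temperature. Loss of anti-phospho-cJun AlphaScreen signal indicates inhibition.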

[6] = biological target: 3',5'-cyclic-AMP phosphodiesterase 4B (Homo sapiens) (UniProt Q07343); assay: qHTS Assay for Inhibitors of PDE-IV (AID 607; active means well fitted activation curve with a large enough effect in the main read-out, with a control signal flat, not every such curve was filed as active; further: % of control where 0% means no effect)
How it was run: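 The readout is membrane depolarisation from a cAMP-sensing CNG channel, detected with a potential dye at ex 535/em 590. Cells were HEK293-derived (endogenous PDE-IV) at 1000 cells/well, titrated up to 22.9 uM final.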

[7] = biological target: ATP-dependent 6-phosphofructokinase (Trypanosoma brucei brucei) (UniProt O15648); assay: qHTS Assay to Find Inhibitors of T. brucei phosphofructokinase: hit validation (AID 492961);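 further: luminescence reports ADP formed as PFK phosphorylates fructose-6-phosphate with ATP; on the % scale 0 is the no-effect control and ±100 the full control effect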
How it was run: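 Inhibition of parasite PFK is measured as reduced ADP formation, quantified via luciferase after ATP depletion. Assay used 0.1 mM ATP, 0.5 mM F6P, 1.25 nM enzyme, 45 min incubation.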

[8] = biological target: Luciferin 4-monooxygenase (Photinus pyralis) (UniProt P08659); assay: Biochemical firefly luciferase enzyme assay for NPC (AID 624030);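 further: purified P. pyralis luciferase at 10 nM with luciferin and ATP substrate; 0% = DMSO and -100% = full luciferase inhibition by PTC124 control; nearly all actives have a fitted effect of over 70% in size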
How it was run: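 Purified P. pyralis luciferase at 10 nM in 50 mM Tris Acetate (final), luminescence read within 5 minutes of enzyme addition to compounds. Activity normalised to PTC124 versus DMSO; concentration-response curves classed by r2, magnitude and activity.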

[9] = S16 Schwann cell viability assay (CellTiter-Glo assay) (AID 624031);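 further: cellular ATP luminescence as a viability measure; plate controls were DMSO-treated cells for no effect and cell-free wells for full effect; nearly all actives have a fitted effect of over 70% in size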
How it was run: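 CellTiter-Glo ATP luminescence counter-screen in untransfected S16 rat Schwann cells, 24h compound exposure at 37 degree Celsius after overnight seeding (500-750 cells/well); response scaled between cell-free wells and DMSO (0% activity), curves classed by r2 and magnitude.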

[10] = S16 Schwann cell PMP22 intronic element beta-lactamase assay (AID 624044; calls by dose curve;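 further: 0% = DMSO and -100% = potassium clavulanate positive control; nearly all actives have a fitted effect of over 15% in size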)
How it was run: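 Rat S16 Schwann cells with beta-Lac driven by a PMP22 intronic element, compound-treated 24 h at 37 °C. LiveBLAzer FRET B/G read: 460 nm normalized to potassium clavulanate vs DMSO; 535 nm FRET as viability; concentration-effect curves classified.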

[11] = qHTS profiling for inhibitors of Plasmodium falciparum proliferation (AID 504749);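 further: 0% = DMSO vehicle and full inhibition = artemisinin control; nearly all actives have a fitted effect of over 60% in size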; settings: P. falciparum in erythrocytes, SYBR Green DNA, 72 h; at 12.8 µM (top of the series); parasite line B
How it was run: (§1)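 Readout was DNA-dye fluorescence from lysed cultures, ex 485/em 535 nm. Parasitized red cells had grown 72 h with compound; data scaled between 0.29 uM artemisinin and DMSO wells and corrected using vehicle-only plates.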

3D7 = assay: as above; settings: P. falciparum in erythrocytes, SYBR Green DNA, 72 h; series mostly up to 12.8 µM
How it was run: as §1

AA1029 = assay: as above; settings: P. falciparum in erythrocytes, SYBR Green DNA, 72 h; series mostly up to 12.8 µM
How it was run: as §1

ATS95 = assay: as above; settings: P. falciparum in erythrocytes, SYBR Green DNA, 72 h; series mostly up to 12.8 µM
How it was run: as §1

C2A = assay: as above; settings: P. falciparum in erythrocytes, SYBR Green DNA, 72 h; series mostly up to 12.8 µM
How it was run: as §1

CP185 = assay: as above; settings: P. falciparum in erythrocytes, SYBR Green DNA, 72 h; series mostly up to 12.8 µM
How it was run: as §1

CP191 = assay: as above; settings: P. falciparum in erythrocytes, SYBR Green DNA, 72 h; series mostly up to 12.8 µM
How it was run: as §1

CP192 = assay: as above; settings: P. falciparum in erythrocytes, SYBR Green DNA, 72 h; series mostly up to 12.8 µM
How it was run: as §1

CP194 = assay: as above; settings: P. falciparum in erythrocytes, SYBR Green DNA, 72 h; series mostly up to 12.8 µM
How it was run: as §1

CP201 = assay: as above; settings: P. falciparum in erythrocytes, SYBR Green DNA, 72 h; series mostly up to 12.8 µM
How it was run: as §1

CP203 = assay: as above; settings: P. falciparum in erythrocytes, SYBR Green DNA, 72 h; series mostly up to 12.8 µM
How it was run: as §1

CP211 = assay: as above; settings: P. falciparum in erythrocytes, SYBR Green DNA, 72 h; series mostly up to 12.8 µM
How it was run: as §1

CP217 = assay: as above; settings: P. falciparum in erythrocytes, SYBR Green DNA, 72 h; series mostly up to 12.8 µM
How it was run: as §1

CP237 = assay: as above; settings: P. falciparum in erythrocytes, SYBR Green DNA, 72 h; series mostly up to 12.8 µM
How it was run: as §1

CP238 = assay: as above; settings: P. falciparum in erythrocytes, SYBR Green DNA, 72 h; series mostly up to 12.8 µM
How it was run: as §1

CP247 = assay: as above; settings: P. falciparum in erythrocytes, SYBR Green DNA, 72 h; series mostly up to 12.8 µM
How it was run: as §1

CP250 = assay: as above; settings: P. falciparum in erythrocytes, SYBR Green DNA, 72 h; series mostly up to 12.8 µM
How it was run: as §1

CP252 = assay: as above; settings: P. falciparum in erythrocytes, SYBR Green DNA, 72 h; series mostly up to 12.8 µM
How it was run: as §1

CP260 = assay: as above; settings: P. falciparum in erythrocytes, SYBR Green DNA, 72 h; series mostly up to 12.8 µM
How it was run: as §1

CP262 = assay: as above; settings: P. falciparum in erythrocytes, SYBR Green DNA, 72 h; series mostly up to 12.8 µM
How it was run: as §1

CP265 = assay: as above; settings: P. falciparum in erythrocytes, SYBR Green DNA, 72 h; series mostly up to 12.8 µM
How it was run: as §1

CP268 = assay: as above; settings: P. falciparum in erythrocytes, SYBR Green DNA, 72 h; series mostly up to 12.8 µM
How it was run: as §1

CP269 = assay: as above; settings: P. falciparum in erythrocytes, SYBR Green DNA, 72 h; series mostly up to 12.8 µM
How it was run: as §1

CP286 = assay: as above; settings: P. falciparum in erythrocytes, SYBR Green DNA, 72 h; series mostly up to 12.8 µM
How it was run: as §1

CP291 = assay: as above; settings: P. falciparum in erythrocytes, SYBR Green DNA, 72 h; series mostly up to 12.8 µM
How it was run: as §1

CP297 = assay: as above; settings: P. falciparum in erythrocytes, SYBR Green DNA, 72 h; series mostly up to 12.8 µM
How it was run: as §1

CP305 = assay: as above; settings: P. falciparum in erythrocytes, SYBR Green DNA, 72 h; series mostly up to 12.8 µM
How it was run: as §1

CP315 = assay: as above; settings: P. falciparum in erythrocytes, SYBR Green DNA, 72 h; series mostly up to 12.8 µM
How it was run: as §1

CP325 = assay: as above; settings: P. falciparum in erythrocytes, SYBR Green DNA, 72 h; series mostly up to 12.8 µM
How it was run: as §1

CP329 = assay: as above; settings: P. falciparum in erythrocytes, SYBR Green DNA, 72 h; series mostly up to 12.8 µM
How it was run: as §1

CP335 = assay: as above; settings: P. falciparum in erythrocytes, SYBR Green DNA, 72 h; series mostly up to 12.8 µM
How it was run: as §1

DFO2036 = assay: as above; settings: P. falciparum in erythrocytes, SYBR Green DNA, 72 h; series mostly up to 12.8 µM
How it was run: as §1

Dd2 = assay: as above; settings: P. falciparum in erythrocytes, SYBR Green DNA, 72 h; series mostly up to 12.8 µM
How it was run: as §1

ECU = assay: as above; settings: P. falciparum in erythrocytes, SYBR Green DNA, 72 h; series mostly up to 12.8 µM
How it was run: as §1

FAB9 = assay: as above; settings: P. falciparum in erythrocytes, SYBR Green DNA, 72 h; series mostly up to 12.8 µM
How it was run: as §1

JCK = assay: as above; settings: P. falciparum in erythrocytes, SYBR Green DNA, 72 h; series mostly up to 12.8 µM
How it was run: as §1

PAD = assay: as above; settings: P. falciparum in erythrocytes, SYBR Green DNA, 72 h; series mostly up to 12.8 µM
How it was run: as §1

PC15 = assay: as above; settings: P. falciparum in erythrocytes, SYBR Green DNA, 72 h; series mostly up to 12.8 µM
How it was run: as §1

PC49 = assay: as above; settings: P. falciparum in erythrocytes, SYBR Green DNA, 72 h; series mostly up to 12.8 µM
How it was run: as §1

SC27B = assay: as above; settings: P. falciparum in erythrocytes, SYBR Green DNA, 72 h; series mostly up to 12.8 µM
How it was run: as §1

TAB109 = assay: as above; settings: P. falciparum in erythrocytes, SYBR Green DNA, 72 h; series mostly up to 12.8 µM
How it was run: as §1

TAB113 = assay: as above; settings: P. falciparum in erythrocytes, SYBR Green DNA, 72 h; series mostly up to 12.8 µM
How it was run: as §1

Chain of Glucocorticoid receptor (Homo sapiens) (P04150 whole entry, looked up, the tested form may be a part): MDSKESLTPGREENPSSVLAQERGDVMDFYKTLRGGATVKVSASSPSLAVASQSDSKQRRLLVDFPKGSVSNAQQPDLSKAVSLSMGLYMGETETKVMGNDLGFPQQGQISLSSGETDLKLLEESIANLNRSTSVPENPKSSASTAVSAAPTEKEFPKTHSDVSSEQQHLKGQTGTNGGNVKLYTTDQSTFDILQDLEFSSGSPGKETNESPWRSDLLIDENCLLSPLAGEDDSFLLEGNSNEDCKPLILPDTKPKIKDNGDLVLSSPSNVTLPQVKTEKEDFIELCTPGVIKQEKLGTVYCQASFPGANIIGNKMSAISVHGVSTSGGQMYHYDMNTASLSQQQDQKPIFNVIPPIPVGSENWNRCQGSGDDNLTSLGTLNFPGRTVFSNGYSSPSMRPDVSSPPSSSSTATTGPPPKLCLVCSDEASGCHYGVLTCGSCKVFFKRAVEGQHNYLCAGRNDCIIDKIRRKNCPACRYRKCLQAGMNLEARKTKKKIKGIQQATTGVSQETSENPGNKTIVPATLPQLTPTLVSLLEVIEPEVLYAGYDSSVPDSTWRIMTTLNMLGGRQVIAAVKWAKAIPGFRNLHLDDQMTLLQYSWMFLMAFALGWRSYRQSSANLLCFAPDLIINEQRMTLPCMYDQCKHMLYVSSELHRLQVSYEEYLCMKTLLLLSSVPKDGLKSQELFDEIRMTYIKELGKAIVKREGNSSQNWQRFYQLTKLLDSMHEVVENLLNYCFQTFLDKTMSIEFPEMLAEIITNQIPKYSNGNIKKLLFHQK
Chain of Luciferin 4-monooxygenase (Photinus pyralis) (P08659 whole entry, looked up): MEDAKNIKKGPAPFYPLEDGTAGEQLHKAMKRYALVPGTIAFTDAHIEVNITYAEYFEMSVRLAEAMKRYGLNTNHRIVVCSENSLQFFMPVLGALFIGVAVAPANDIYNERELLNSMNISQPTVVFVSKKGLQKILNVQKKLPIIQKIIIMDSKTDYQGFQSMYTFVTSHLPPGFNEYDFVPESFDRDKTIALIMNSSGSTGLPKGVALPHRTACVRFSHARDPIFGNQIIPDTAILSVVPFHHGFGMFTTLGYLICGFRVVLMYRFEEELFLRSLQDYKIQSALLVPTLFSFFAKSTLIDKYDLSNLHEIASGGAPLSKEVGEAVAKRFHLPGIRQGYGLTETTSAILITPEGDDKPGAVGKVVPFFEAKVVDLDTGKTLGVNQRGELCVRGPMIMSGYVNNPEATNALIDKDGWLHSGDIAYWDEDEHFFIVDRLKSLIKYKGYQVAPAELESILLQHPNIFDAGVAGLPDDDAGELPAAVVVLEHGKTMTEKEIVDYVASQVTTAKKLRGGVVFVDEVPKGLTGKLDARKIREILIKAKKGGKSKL
Chain of 3',5'-cyclic-AMP phosphodiesterase 4B (Homo sapiens) (Q07343 whole entry, looked up): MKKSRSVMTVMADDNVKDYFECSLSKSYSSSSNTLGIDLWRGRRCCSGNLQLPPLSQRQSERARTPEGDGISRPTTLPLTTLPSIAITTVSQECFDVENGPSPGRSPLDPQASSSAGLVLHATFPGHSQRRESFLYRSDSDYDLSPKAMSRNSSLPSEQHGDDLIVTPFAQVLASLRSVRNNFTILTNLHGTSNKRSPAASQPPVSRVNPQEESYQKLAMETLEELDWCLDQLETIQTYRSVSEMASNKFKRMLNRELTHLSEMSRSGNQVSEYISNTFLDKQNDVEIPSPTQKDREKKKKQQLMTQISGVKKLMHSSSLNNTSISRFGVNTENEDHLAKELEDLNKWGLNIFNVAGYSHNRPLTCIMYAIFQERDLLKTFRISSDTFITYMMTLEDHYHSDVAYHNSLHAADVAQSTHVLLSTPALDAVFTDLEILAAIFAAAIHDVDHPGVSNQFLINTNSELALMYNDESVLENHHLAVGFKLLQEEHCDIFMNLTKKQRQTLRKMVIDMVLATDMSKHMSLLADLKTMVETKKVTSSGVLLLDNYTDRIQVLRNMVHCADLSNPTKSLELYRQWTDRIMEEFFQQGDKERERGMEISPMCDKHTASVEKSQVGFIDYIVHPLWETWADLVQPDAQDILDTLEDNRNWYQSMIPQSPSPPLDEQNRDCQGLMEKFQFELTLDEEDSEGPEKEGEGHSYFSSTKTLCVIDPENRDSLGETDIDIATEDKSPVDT
Chain of ATP-dependent 6-phosphofructokinase (Trypanosoma brucei brucei) (O15648 whole entry, looked up): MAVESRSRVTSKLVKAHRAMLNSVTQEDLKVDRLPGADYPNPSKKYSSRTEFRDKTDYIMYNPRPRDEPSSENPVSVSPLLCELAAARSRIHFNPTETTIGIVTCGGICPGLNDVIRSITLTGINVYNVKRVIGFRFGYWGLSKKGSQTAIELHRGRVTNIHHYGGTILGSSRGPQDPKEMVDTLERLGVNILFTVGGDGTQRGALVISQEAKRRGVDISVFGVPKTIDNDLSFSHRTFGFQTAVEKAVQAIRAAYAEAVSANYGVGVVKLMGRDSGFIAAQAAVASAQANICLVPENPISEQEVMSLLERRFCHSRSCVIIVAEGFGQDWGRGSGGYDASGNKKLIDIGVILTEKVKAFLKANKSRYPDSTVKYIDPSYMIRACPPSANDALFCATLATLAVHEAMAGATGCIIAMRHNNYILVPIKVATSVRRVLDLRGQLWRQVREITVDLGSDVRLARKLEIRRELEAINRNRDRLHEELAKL

CCO[C@H]1O[C@@H]([C@H](COCc2ccccc2)OCc2ccccc2)[C@@H](OCc2ccccc2)[C@H]1O
inactive: activity change, negative = inhibition [1] -29.7% | outcome [2] | Potency [3] > 20.6 µM | Potency [4] > 20.6 µM | Potency [5] | outcome [6] | outcome [7] | Potency [8] | outcome [9] | Potency [10] | activity, negative = inhibition [11] -27.6% | Potency (3D7) | Potency (AA1029) | Potency (ATS95) | Potency (C2A) | Potency (CP185) | Potency (CP191) | Potency (CP192) | Potency (CP194) | Potency (CP201) | Potency (CP203) | Potency (CP211) | Potency (CP217) | Potency (CP237) | Potency (CP238) | Potency (CP247) | Potency (CP250) | Potency (CP252) | Potency (CP260) | Potency (CP262) | Potency (CP265) | Potency (CP268) | Potency (CP269) | Potency (CP286) | Potency (CP291) | Potency (CP297) | Potency (CP305) | Potency (CP315) | Potency (CP325) | Potency (CP329) | Potency (CP335) | Potency (DFO2036) | Potency (Dd2) | Potency (ECU) | Potency (FAB9) | Potency (JCK) | Potency (PAD) | Potency (PC15) | Potency (PC49) | Potency (SC27B) | Potency (TAB109) | Potency (TAB113)
